According to the supplement of paper PMC8728848:
Many of the other results were omitted from the sample, so the strongest signals are more common in it than they were.

Legend:
Test in all cases: glycan array binding signal (z-score within array); higher = stronger binding
Settings in all cases: glycan notation: IUPAC condensed, linker removed
[1] = tested on: Neu5Ac(a2-6)Gal(b1-4)GlcNAc(b1-3)Gal(b1-4)GlcNAc
Outline: (§1)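 Glycan array binding is given as a within-array Z-score, which can be read as non-binding when negative. The arrays, 3228 of them, came from the Consortium for Functional Glycomics database and were retained only where the protein sequence was available. Z-scores were averaged across arrays of the same protein sequence at different concentrations or buffers and across linkers.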

[2] = tested on: Neu5Ac(a2-6)Gal(b1-4)GlcNAc(b1-2)Man(a1-3)[Neu5Ac(a2-6)Gal(b1-4)GlcNAc(b1-2)Man(a1-6)]Man(b1-4)GlcNAc(b1-4)GlcNAc
Outline: as §1

[3] = tested on: Neu5Ac(a2-6)Gal(b1-4)GlcNAc(b1-2)Man(a1-3)[GlcNAc(b1-4)][Neu5Ac(a2-6)Gal(b1-4)GlcNAc(b1-2)Man(a1-6)]Man(b1-4)GlcNAc(b1-4)GlcNAc
Outline: as §1

[4] = tested on: Neu5Ac(a2-6)Gal(b1-4)GlcNAc(b1-2)Man(a1-3)[Man(a1-6)]Man(b1-4)GlcNAc(b1-4)GlcNAc
Outline: as §1

[5] = tested on: Neu5Ac(a2-6)Gal(b1-4)GlcNAc(b1-2)Man(a1-3)[Neu5Ac(a2-6)Gal(b1-4)GlcNAc(b1-2)Man(a1-6)]Man(b1-4)GlcNAc(b1-4)[Fuc(a1-6)]GlcNAc
Outline: as §1

[6] = tested on: Neu5Ac(a2-6)Gal(b1-4)GlcNAc(b1-2)Man(a1-6)[GlcNAc(b1-2)Man(a1-3)]Man(b1-4)GlcNAc(b1-4)GlcNAc
Outline: as §1

[7] = tested on: Neu5Ac(a2-6)Gal(b1-4)GlcNAc(b1-2)[Neu5Ac(a2-6)Gal(b1-4)GlcNAc(b1-4)]Man(a1-3)[GlcNAc(b1-4)][Neu5Ac(a2-6)Gal(b1-4)GlcNAc(b1-4)Man(a1-6)]Man(b1-4)GlcNAc(b1-4)GlcNAc
Outline: as §1

[8] = tested on: Neu5Ac(a2-6)Gal(b1-4)GlcNAc(b1-3)Gal(b1-4)GlcNAc(b1-3)Gal(b1-4)GlcNAc(b1-2)Man(a1-3)[Neu5Ac(a2-6)Gal(b1-4)GlcNAc(b1-3)Gal(b1-4)GlcNAc(b1-3)Gal(b1-4)GlcNAc(b1-2)Man(a1-6)]GalNAc
Outline: as §1

[9] = tested on: Neu5Ac(a2-6)Gal(b1-4)GlcNAc(b1-3)Gal(b1-4)GlcNAc(b1-3)[Neu5Ac(a2-6)Gal(b1-4)GlcNAc(b1-3)Gal(b1-4)GlcNAc(b1-6)]GalNAc
Outline: as §1

[10] = tested on: Neu5Ac(a2-6)Gal(b1-4)GlcNAc6S
Outline: as §1

Neu5Ac(a2-6)Gal(b1-4)Glc = tested on: Neu5Ac(a2-6)Gal(b1-4)Glc
Outline: as §1

[11] = tested on: Neu5Ac(a2-6)Gal(b1-4)GlcNAc
Outline: as §1

[12] = tested on: Neu5Ac(a2-6)Gal(b1-4)GlcNAc(b1-2)Man(a1-3)[GlcNAc(b1-2)Man(b1-4)GlcNAc(b1-2)Man(a1-6)]Man(b1-4)GlcNAc(b1-4)GlcNAc
Outline: as §1

[13] = tested on: Neu5Ac(a2-6)Gal(b1-4)GlcNAc(b1-6)[Gal(b1-3)]GalNAc
Outline: as §1

[14] = tested on: Neu5Ac(a2-6)Gal(b1-4)GlcNAc(b1-3)Gal(b1-3)GlcNAc
Outline: as §1

[15] = tested on: Neu5Ac(a2-6)Gal(b1-4)GlcNAc(b1-3)Gal(b1-4)[Fuc(a1-3)]GlcNAc(b1-3)Gal(b1-4)[Fuc(a1-3)]GlcNAc
Outline: as §1

[16] = tested on: Neu5Ac(a2-6)Gal(b1-4)GlcNAc(b1-2)Man(a1-6)Man(b1-4)GlcNAc(b1-4)GlcNAc
Outline: as §1

[17] = tested on: Neu5Ac(a2-6)Gal(b1-4)GlcNAc(b1-2)Man(a1-3)[GlcNAc(b1-2)Man(a1-6)]Man(b1-4)GlcNAc(b1-4)GlcNAc
Outline: as §1

[18] = tested on: Neu5Ac(a2-6)Gal(b1-4)GlcNAc(b1-2)Man(a1-6)[Man(a1-3)]Man(b1-4)GlcNAc(b1-4)GlcNAc
Outline: as §1

[19] = tested on: Neu5Ac(a2-6)Gal(b1-4)GlcNAc(b1-2)Man(a1-6)[Gal(b1-4)GlcNAc(b1-2)Man(a1-3)]Man(b1-4)GlcNAc(b1-4)GlcNAc
Outline: as §1

Chain of C3b (Homo sapiens), P01024 (P01024 23-667): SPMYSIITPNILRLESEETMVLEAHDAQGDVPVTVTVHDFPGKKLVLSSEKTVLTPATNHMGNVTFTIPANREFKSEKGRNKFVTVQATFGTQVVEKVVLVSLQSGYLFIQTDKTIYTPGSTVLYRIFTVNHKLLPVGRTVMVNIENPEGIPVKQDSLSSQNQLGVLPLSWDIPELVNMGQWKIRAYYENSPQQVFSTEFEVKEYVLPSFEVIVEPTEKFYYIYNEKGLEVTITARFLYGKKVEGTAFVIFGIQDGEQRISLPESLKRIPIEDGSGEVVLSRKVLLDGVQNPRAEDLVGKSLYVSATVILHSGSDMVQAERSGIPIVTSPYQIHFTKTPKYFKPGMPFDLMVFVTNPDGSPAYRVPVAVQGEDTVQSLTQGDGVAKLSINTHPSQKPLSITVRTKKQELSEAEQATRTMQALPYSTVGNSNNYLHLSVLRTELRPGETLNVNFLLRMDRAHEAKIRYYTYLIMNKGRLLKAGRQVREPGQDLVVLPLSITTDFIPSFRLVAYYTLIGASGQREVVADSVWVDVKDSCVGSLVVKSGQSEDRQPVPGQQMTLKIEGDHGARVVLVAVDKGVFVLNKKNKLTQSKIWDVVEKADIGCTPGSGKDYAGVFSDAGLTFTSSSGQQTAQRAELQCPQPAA
Chain of Aggrecan (Rattus norvegicus), NP_071526 (chain, as listed by the source): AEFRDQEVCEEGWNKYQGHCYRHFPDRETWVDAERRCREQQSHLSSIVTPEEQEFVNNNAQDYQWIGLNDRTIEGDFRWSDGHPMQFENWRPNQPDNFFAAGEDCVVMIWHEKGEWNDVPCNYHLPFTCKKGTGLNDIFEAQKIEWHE
Chain of PILRa (Mus musculus), Q2YSF3 (Q2YSF3 entry or part of it): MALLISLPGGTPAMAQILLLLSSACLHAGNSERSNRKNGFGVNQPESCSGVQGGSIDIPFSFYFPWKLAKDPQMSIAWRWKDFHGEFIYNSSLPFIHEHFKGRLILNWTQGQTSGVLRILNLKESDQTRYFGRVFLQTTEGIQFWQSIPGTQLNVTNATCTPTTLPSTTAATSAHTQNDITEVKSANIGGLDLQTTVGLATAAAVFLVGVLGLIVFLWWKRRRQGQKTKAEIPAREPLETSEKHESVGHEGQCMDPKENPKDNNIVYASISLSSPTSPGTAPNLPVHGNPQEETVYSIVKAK
Chain of CHI3L1 (Homo sapiens), P36222 (P36222 whole entry): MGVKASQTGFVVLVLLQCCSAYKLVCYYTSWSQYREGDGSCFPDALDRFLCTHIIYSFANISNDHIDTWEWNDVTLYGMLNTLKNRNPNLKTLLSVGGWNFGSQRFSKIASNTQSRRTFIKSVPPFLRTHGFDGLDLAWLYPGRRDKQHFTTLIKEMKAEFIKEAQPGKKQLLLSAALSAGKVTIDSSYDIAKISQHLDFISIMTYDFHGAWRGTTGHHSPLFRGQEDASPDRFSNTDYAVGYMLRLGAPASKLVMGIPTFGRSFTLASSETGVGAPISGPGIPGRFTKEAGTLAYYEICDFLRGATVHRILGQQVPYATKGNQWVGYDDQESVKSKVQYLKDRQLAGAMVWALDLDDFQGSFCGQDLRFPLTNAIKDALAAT
Chain of PILRb (Mus musculus), Q2YSF2 (Q2YSF2 entry or part of it): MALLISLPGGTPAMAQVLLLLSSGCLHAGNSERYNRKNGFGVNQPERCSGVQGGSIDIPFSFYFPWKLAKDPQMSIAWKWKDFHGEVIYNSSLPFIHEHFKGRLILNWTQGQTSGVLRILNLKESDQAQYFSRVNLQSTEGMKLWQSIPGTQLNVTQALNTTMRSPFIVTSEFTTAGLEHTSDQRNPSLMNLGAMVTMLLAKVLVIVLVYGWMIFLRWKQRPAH
Chain of Neurocan (Homo sapiens), O14594 (O14594 other isoform, or with tags, fused parts or gaps): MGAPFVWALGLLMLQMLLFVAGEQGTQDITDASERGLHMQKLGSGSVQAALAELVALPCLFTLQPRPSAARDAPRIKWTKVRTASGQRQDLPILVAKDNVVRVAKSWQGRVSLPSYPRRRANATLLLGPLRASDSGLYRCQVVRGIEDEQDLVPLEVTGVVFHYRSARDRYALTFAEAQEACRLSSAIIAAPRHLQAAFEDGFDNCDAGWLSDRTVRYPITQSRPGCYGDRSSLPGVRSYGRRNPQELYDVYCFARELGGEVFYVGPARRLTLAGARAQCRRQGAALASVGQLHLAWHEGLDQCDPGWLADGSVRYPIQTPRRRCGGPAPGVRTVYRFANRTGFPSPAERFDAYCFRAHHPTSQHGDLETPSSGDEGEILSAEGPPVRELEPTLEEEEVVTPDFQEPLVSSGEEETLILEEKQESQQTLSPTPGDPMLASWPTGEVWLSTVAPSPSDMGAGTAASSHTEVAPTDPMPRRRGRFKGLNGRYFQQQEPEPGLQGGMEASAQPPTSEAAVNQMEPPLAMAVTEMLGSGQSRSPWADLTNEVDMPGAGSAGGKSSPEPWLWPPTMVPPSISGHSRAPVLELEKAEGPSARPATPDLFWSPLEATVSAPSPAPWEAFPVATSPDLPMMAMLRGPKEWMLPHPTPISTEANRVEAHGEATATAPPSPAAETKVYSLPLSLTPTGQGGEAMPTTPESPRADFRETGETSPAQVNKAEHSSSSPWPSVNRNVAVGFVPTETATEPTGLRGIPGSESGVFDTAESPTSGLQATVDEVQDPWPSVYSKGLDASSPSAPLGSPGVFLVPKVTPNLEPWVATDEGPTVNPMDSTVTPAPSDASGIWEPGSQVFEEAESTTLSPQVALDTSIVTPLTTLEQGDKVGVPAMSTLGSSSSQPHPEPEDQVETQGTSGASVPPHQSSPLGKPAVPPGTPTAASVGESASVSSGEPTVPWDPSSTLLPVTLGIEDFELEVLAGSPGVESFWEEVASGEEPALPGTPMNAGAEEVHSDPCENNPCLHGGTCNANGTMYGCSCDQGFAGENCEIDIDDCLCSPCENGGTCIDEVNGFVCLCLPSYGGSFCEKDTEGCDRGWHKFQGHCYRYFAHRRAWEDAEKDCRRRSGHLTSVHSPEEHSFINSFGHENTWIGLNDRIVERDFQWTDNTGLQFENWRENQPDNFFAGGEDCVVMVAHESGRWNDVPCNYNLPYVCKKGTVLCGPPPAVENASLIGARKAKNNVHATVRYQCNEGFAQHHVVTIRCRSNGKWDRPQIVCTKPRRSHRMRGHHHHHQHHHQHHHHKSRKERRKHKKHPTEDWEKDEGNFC
Chain of Avaren (Actinomycete K97) (chain, as listed by the source): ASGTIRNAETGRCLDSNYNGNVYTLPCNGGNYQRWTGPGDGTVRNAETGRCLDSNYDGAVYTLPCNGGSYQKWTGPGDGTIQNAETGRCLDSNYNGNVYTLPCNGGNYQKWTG
Chain of CHT (Homo sapiens) (chain, as listed by the source): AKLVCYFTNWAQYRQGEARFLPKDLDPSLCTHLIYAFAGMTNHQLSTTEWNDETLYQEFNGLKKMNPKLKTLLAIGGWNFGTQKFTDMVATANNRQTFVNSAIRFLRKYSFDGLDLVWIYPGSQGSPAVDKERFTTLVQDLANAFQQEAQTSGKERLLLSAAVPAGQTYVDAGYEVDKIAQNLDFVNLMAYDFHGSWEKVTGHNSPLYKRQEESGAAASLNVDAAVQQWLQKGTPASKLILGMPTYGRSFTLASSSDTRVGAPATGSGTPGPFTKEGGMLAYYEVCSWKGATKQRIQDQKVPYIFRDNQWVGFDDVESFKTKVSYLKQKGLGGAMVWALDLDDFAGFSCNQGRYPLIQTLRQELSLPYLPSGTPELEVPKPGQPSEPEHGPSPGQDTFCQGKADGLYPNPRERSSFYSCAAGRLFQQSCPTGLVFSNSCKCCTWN
Chain of Regenerating Gene IV (Homo sapiens), Q9BYZ8 (Q9BYZ8 whole entry, looked up): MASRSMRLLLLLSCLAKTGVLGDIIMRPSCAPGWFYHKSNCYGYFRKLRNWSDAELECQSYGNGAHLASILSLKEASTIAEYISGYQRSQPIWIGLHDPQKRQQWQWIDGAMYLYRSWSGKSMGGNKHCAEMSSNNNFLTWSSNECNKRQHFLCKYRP
Chain of SRLC (Mus musculus), Q8VIF6 (Q8VIF6 other isoform, or with tags, fused parts or gaps): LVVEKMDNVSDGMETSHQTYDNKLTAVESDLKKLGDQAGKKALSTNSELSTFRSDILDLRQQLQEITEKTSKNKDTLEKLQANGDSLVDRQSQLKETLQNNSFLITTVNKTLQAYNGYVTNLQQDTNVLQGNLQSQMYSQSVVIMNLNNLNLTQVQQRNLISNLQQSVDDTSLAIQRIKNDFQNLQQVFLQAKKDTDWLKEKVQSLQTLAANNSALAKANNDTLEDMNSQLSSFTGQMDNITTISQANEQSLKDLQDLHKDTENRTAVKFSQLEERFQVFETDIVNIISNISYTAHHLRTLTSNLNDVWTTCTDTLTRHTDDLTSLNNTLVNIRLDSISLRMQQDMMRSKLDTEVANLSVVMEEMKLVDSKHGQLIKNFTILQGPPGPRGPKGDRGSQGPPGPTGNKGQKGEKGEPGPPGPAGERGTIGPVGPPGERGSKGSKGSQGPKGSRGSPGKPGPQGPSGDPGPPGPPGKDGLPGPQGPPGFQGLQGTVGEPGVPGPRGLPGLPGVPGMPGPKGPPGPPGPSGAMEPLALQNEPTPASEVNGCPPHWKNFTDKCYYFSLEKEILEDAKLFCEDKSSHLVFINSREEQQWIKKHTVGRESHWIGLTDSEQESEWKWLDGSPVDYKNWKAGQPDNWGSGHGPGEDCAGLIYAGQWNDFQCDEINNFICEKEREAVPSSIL

## HARE (Homo sapiens), Q8WWQ8
[1]
  glycan array binding signal (z-score): -0.057

## SRLC (Mus musculus), Q8VIF6
[2]
  glycan array binding signal (z-score): -0.158

## MpAFP RI GFP (Marinomonas primoryensis)
[3]
  glycan array binding signal (z-score): -0.435
[4]
  glycan array binding signal (z-score): 0.118
[5]
  glycan array binding signal (z-score): 2.72
[6]
  glycan array binding signal (z-score): -0.058
[7]
  glycan array binding signal (z-score): 0.092
[8]
  glycan array binding signal (z-score): 3.43
[9]
  glycan array binding signal (z-score): 1.36

## C3b (Homo sapiens), P01024
[2]
  glycan array binding signal (z-score): 0.001
[10]
  glycan array binding signal (z-score): 0.107
Neu5Ac(a2-6)Gal(b1-4)Glc
  glycan array binding signal (z-score): -0.687

## Regenerating Gene IV (Homo sapiens), Q9BYZ8
[11]
  glycan array binding signal (z-score): -0.335

## CHI3L1 (Homo sapiens), P36222
[12]
  glycan array binding signal (z-score): -0.028
[5]
  glycan array binding signal (z-score): -0.039
[1]
  glycan array binding signal (z-score): -0.105
[10]
  glycan array binding signal (z-score): -0.139

## Avaren (Actinomycete K97)
[13]
  glycan array binding signal (z-score): -0.134
[10]
  glycan array binding signal (z-score): -0.14

## PILRb (Mus musculus), Q2YSF2
[6]
  glycan array binding signal (z-score): -0.407
[11]
  glycan array binding signal (z-score): -0.349

## Neurocan (Homo sapiens), O14594
[14]
  glycan array binding signal (z-score): 0.267
[15]
  glycan array binding signal (z-score): -1.44

## Siglec-8 (Homo sapiens), Q9NYZ4
[16]
  glycan array binding signal (z-score): -0.178
[16]; mutation: R125K
  glycan array binding signal (z-score): 0.093
[6]; mutation: R125K
  glycan array binding signal (z-score): -0.193
[15]
  glycan array binding signal (z-score): 0.008
[11]; mutation: R125K
  glycan array binding signal (z-score): -0.306

## CHT (Homo sapiens)
[2]; mutation: D138V, E140I
  glycan array binding signal (z-score): 0.642

## Aggrecan (Rattus norvegicus), NP_071526
[17]
  glycan array binding signal (z-score): -0.152
[6]
  glycan array binding signal (z-score): -0.187
[18]
  glycan array binding signal (z-score): -0.224
[1]
  glycan array binding signal (z-score): -0.113

## PILRa (Mus musculus), Q2YSF3
[16]
  glycan array binding signal (z-score): -0.195
[19]
  glycan array binding signal (z-score): 1.22
[10]
  glycan array binding signal (z-score): 1.51
